Hit rate of the full screen: of about 39,000 compounds, about 1,500 (3.8%) were called active. The sample holds actives, similar compounds and a random draw of the others, so the mix is not that of the screen.
Tested on: HSkMC (human skeletal muscle cells)
Test: cytotoxicity call (relative viability < 0.9)
Settings: 10 µM

Structure (SMILES)	cytotoxicity call
Cc1noc(C)c1S(=O)(=O)Nc1ccc2c(c1)CC(=O)N([C@H](C)CO)C[C@H](C)[C@@H](CN(C)Cc1ccc(-c3ccccc3)cc1)O2	active
Cc1ccc(S(=O)(=O)N(C)C[C@H]2Oc3ccc(NC(=O)Nc4ccc(C(F)(F)F)cc4)cc3C(=O)N([C@H](C)CO)C[C@H]2C)cc1	active
C[C@@H]1CN([C@H](C)CO)C(=O)c2cccc(NC(=O)Nc3ccccc3)c2O[C@H]1CN(C)Cc1ccc(Oc2ccccc2)cc1	inactive
CN(CC(=O)O)C1CCCC1	inactive
Clc1ccc(-c2cccs2)nn1	inactive
COc1ccc(CN(C)C[C@H]2OCCCC[C@@H](C)Oc3ccc(NC(=O)Nc4ccc(C(F)(F)F)cc4)cc3C(=O)N([C@@H](C)CO)C[C@H]2C)cc1	active
CO[C@H]1O[C@H](CO)[C@@H](OC(=O)Nc2cccc(F)c2)[C@H](OC(=O)Nc2ccccc2-c2ccccc2)[C@H]1OC(=O)Nc1ccccc1-c1ccccc1	active
O=C1[C@@H]2[C@H](C(=O)N1c1ccccc1)C13COC[C@H](c4ccccc4)N1C(=O)C2(C(=O)NCc1ccccc1)O3 (some centres not stated)	inactive
CO[C@H](CN(C)S(=O)(=O)c1cccc(Cl)c1)[C@@H](C)CN([C@H](C)CO)S(=O)(=O)c1ccc(Cl)cc1	inactive
CN(C)c1ccc2nc3ccc(N(C)C)cc3[s+]c2c1.O.[Cl-]	active
CN(C)Cc1ccc([C@@H](N)c2ccncc2)cc1	inactive
CO[C@@H](CN(C)S(=O)(=O)c1ccc(C)cc1)[C@@H](C)CN([C@@H](C)CO)S(=O)(=O)c1cccc(Cl)c1	inactive
C[C@@H]1CCCCO[C@@H](CN(C)CC2CC2)[C@H](C)CN([C@H](C)CO)C(=O)c2cc(NC(=O)Cc3ccccc3)ccc2O1	inactive
O=C(CCCCCNC(=O)OCc1ccc(CO[C@H]2C[C@@H](c3csc4ccccc34)C=C(C(=O)N3CCN(Cc4ccccc4)CC3)O2)cc1)NO	inactive
Cn1c(=O)[nH]c2nnc(-c3ccccn3)nc2c1=O	inactive
COc1ccc(S(=O)(=O)Nc2ccc3c(c2)C(=O)N([C@@H](C)CO)C[C@@H](C)[C@H](CN(C)Cc2ccc(-c4ccccc4)cc2)O3)cc1	active
CC(C)CC#Cc1ccc2c(c1)O[C@@H](CN(C)C(=O)Cc1cccnc1)[C@H](C)CN([C@@H](C)CO)S2(=O)=O	inactive
C[C@@H]1CN([C@@H](C)CO)C(=O)Cc2cc(NC(=O)Nc3ccc(C(F)(F)F)cc3)ccc2O[C@H]1CN(C)C(=O)Nc1ccc(F)cc1	inactive
C[C@@H]1CN([C@H](C)CO)C(=O)c2cc(NS(=O)(=O)c3ccc(Cl)cc3)ccc2O[C@@H]1CN(C)Cc1ccc(Cl)c(Cl)c1	active
C=CCC[C@@H](Cc1ccc(F)cc1)C(=O)O[C@H](CNC(=O)[C@H](CC=C)CC(=O)N(CCO)Cc1ccccc1)c1ccccc1	inactive
C[C@@H]1CN([C@H](C)CO)S(=O)(=O)c2ccc(C#CC(C)(C)O)cc2O[C@H]1CN(C)C(=O)C1CCCCC1	inactive
O=C1O[C@@H](c2ccccc2)[C@@H](c2ccccc2)N2[C@@H](c3ccc(OCCO)cc3)[C@]3(C(=O)Nc4ccc(C#CC5(O)CCCCCC5)cc43)[C@@H](C(=O)Nc3nc4ccccc4s3)[C@H]12	inactive
Cc1noc(C)c1NC(=O)N(C)C[C@H]1Oc2ccc(NC(=O)NC(C)C)cc2C(=O)N([C@H](C)CO)C[C@@H]1C	inactive

Structure (SMILES)	cytotoxicity call
C[C@H]1CN([C@@H](C)CO)C(=O)c2cc(NC(=O)Cc3ccccc3)ccc2O[C@H]1CN(C)Cc1ccc(C(F)(F)F)cc1	inactive
C[C@H](O)C#Cc1ccc2c(c1)O[C@H](CN(C)C(=O)CN(C)C)[C@H](C)CN([C@@H](C)CO)S2(=O)=O	inactive
CCOc1ccn(-c2ccc(F)cc2)c(=O)c1C(=O)Nc1ccc(Oc2ccnc(N)c2Cl)c(F)c1	inactive
C[C@@H]1CCCCO[C@H](CN(C)CC2CCCCC2)[C@H](C)CN([C@H](C)CO)C(=O)c2cc(NC(=O)c3ccccc3)ccc2O1	inactive
C[C@@H]1CN([C@H](C)CO)C(=O)Cc2cc(NS(=O)(=O)c3cn(C)cn3)ccc2O[C@@H]1CN(C)C(=O)Nc1ccccc1	inactive
CO[C@H](CN(C)C(=O)c1ccc2c(c1)OCO2)[C@H](C)CN([C@H](C)CO)S(=O)(=O)c1ccc(C)cc1	inactive
C[C@@H]1CN([C@@H](C)CO)C(=O)Cc2cc(NC(=O)Nc3ccc(C(F)(F)F)cc3)ccc2O[C@H]1CN(C)S(=O)(=O)c1ccc(Cl)cc1	inactive
O=C(C[C@@H]1C[C@H]2c3cc(NC(=O)Nc4ccc(C(F)(F)F)cc4)ccc3O[C@H]2[C@H](CO)O1)NCc1ccc(Cl)cc1	active
COc1ccc(S(=O)(=O)N[C@H]2C=C[C@@H](CC(=O)N3CCN(c4ccccc4)CC3)O[C@@H]2CO)cc1	inactive
O=c1nc[nH]c2c1ncn2[C@H]1CC[C@@H](CO)O1	inactive
C[C@@H]1CN([C@H](C)CO)C(=O)c2cc(NC(=O)Nc3ccc(C(F)(F)F)cc3)ccc2O[C@@H]1CN(C)S(=O)(=O)c1ccc(F)cc1	active
C[C@H](CO)N1C[C@H](C)[C@H](CN(C)S(=O)(=O)c2cccc(F)c2)Oc2ncc(C#CC3(O)CCCC3)cc2C1=O	inactive
C[C@@H]1CN([C@H](C)CO)C(=O)Cc2cc(NS(=O)(=O)c3ccc(F)cc3)ccc2O[C@H]1CN(C)Cc1ccc(Oc2ccccc2)cc1	active
C[C@H](O)C#Cc1ccc2c(c1)O[C@@H](CN(C)C(=O)Cc1ccccn1)[C@H](C)CN([C@@H](C)CO)S2(=O)=O	inactive
C[C@@H]1CCCCO[C@@H](CN(C)CC2CC2)[C@@H](C)CN([C@H](C)CO)C(=O)c2cc(NC(=O)Nc3cccc4ccccc34)ccc2O1	inactive
O=C(Nc1cc(Cl)ccc1Cl)c1cc(Cl)ccc1NS(=O)(=O)c1ccc(Cl)c([N+](=O)[O-])c1	inactive
COc1ccc(S(=O)(=O)Nc2ccc3c(c2)CC(=O)N([C@@H](C)CO)C[C@H](C)[C@@H](CN(C)S(=O)(=O)c2ccc(OC)cc2)O3)cc1	inactive
COc1ccc(NC(=O)N(C)C[C@H]2Oc3c(NC(=O)C4CCOCC4)cccc3C(=O)N([C@H](C)CO)C[C@H]2C)cc1	inactive
C[C@@H]1CCCCO[C@H](CN(C)Cc2ccc(C(F)(F)F)cc2)[C@H](C)CN([C@@H](C)CO)C(=O)c2cc(NC(=O)Nc3ccc(C(F)(F)F)cc3)ccc2O1	active
CC(C)NC(=O)Nc1ccc2c(c1)C(=O)N([C@@H](C)CO)C[C@@H](C)[C@@H](CN(C)S(=O)(=O)c1ccc(F)cc1)O2	inactive
COc1ccc(S(=O)(=O)N[C@@H]2C=C[C@H](CC(=O)N3CCC(Cc4ccccc4)CC3)O[C@@H]2CO)cc1	inactive
O=S1(=O)C[C@H](O)[C@@H](N2CCN(CCO)CC2)C1	inactive
Cc1noc(C)c1S(=O)(=O)N(C)C[C@H]1OCCCC[C@@H](C)Oc2ccc(NC(=O)Nc3ccccc3)cc2C(=O)N([C@@H](C)CO)C[C@@H]1C	inactive

Structure (SMILES)	cytotoxicity call
C[C@@H]1CN([C@H](C)CO)C(=O)Cc2cc(NC(=O)C3CCCCC3)ccc2O[C@@H]1CN(C)Cc1ccc(Cl)c(Cl)c1	active
C[C@H]1CN([C@@H](C)CO)C(=O)c2cc(NC(=O)Nc3ccc(C(F)(F)F)cc3)ccc2O[C@@H]1CN(C)Cc1ccc(C(F)(F)F)cc1	active
CCN(CC)CCOc1ccc(C(=C(Cl)c2ccccc2)c2ccccc2)cc1.O=C(O)CC(O)(CC(=O)O)C(=O)O	inactive
COc1cccc(C#Cc2ccc([C@@H]3[C@H]4CN(S(=O)(=O)c5ccccc5C)CC(=O)N4[C@H]3CO)cc2)c1	inactive
C[C@@H]1CN([C@@H](C)CO)C(=O)Cc2cc(NS(=O)(=O)c3ccccc3)ccc2O[C@H]1CN(C)Cc1ccc(-c2ccccc2)cc1	inactive
Cc1ccc(S(=O)(=O)NC2=NCN(CCN3CCOCC3)CN2)cc1	inactive
CC[C@@H]1OC(=O)[C@H](C)[C@@H](O[C@H]2C[C@@](C)(OC)[C@@H](O)[C@H](C)O2)[C@H](C)[C@@H](O[C@@H]2O[C@H](C)C[C@H](N(C)C)[C@H]2O)[C@](C)(O)C[C@@H](C)/C(=N\OCOCCOC)[C@H](C)[C@@H](O)[C@]1(C)O	inactive
Cc1ccc(S(=O)(=O)Nc2ccc3c(c2)CC(=O)N([C@@H](C)CO)C[C@@H](C)[C@H](CN(C)C(=O)Nc2ccc(C(F)(F)F)cc2)O3)cc1	inactive
CN1C(=O)CS(=O)(=O)[C@@H]1c1ccccc1	inactive
C[C@@H]1CN([C@@H](C)CO)C(=O)c2cc(NC(=O)Nc3ccc(C(F)(F)F)cc3)ccc2O[C@@H](C)CCCCO[C@@H]1CN(C)C(=O)Nc1cccc2ccccc12	active
CC(C)(C)c1ccc(C(=O)CCCN2CCC(OC(c3ccccc3)c3ccccc3)CC2)cc1	active
CN[C@H]1CC[C@@H](c2ccc(Cl)c(Cl)c2)c2ccccc21	inactive
COc1ccc(S(=O)(=O)Nc2ccc3c(c2)C(=O)N([C@@H](C)CO)C[C@H](C)[C@H](CN(C)Cc2ccc(C(=O)O)cc2)OCCCC[C@H](C)O3)cc1	inactive
C[C@H]1CN([C@@H](C)CO)C(=O)c2cc(NC(=O)CCN3CCOCC3)ccc2O[C@H]1CN(C)S(=O)(=O)c1ccc(F)cc1	inactive
Cc1noc(C)c1S(=O)(=O)Nc1ccc2c(c1)C(=O)N([C@H](C)CO)C[C@H](C)[C@@H](CN(C)C(=O)Nc1cccc3ccccc13)OCCCC[C@H](C)O2	active
CC(C)NC(=O)N(C)C[C@@H]1Oc2c(NS(=O)(=O)c3cn(C)cn3)cccc2C(=O)N([C@@H](C)CO)C[C@@H]1C	inactive
C[C@@H]1CN([C@@H](C)CO)C(=O)c2ccccc2-c2ccccc2CO[C@H]1CN(C)C(=O)Nc1ccc(F)cc1	inactive
C[C@@H]1CN([C@H](C)CO)C(=O)c2cccc(NC(=O)Nc3ccc(C(F)(F)F)cc3)c2O[C@@H]1CN(C)Cc1ccccc1	inactive
COc1ccc(S(=O)(=O)Nc2ccc3c(c2)C(=O)N([C@@H](C)CO)C[C@H](C)[C@H](CN(C)S(C)(=O)=O)OCCCC[C@@H](C)O3)cc1	inactive
C[C@@H]1CN([C@@H](C)CO)C(=O)Cc2cc(NC(=O)Cc3ccccc3)ccc2O[C@H]1CN(C)Cc1ccc(Cl)c(Cl)c1	inactive
C[C@@H]1CN([C@H](C)CO)C(=O)c2cc(NS(=O)(=O)c3ccc(F)cc3)ccc2O[C@@H]1CN(C)Cc1ccc(Cl)c(Cl)c1	inactive

From the antibiotic and cytotoxicity screens of Wong et al. (2023)
